The whole screen tested about 98,000 compounds, of which about 4,900 (5%) were called active. The full list was thinned out, with actives kept by preference. A number with no mark means an inactive call. Cut-off read from the data, not from the text of the source: active = inhibition above about 30%; inactive = the rest.
experiment: yeast control strain growth suppression – counter-screen for post-Golgi transport modulator project, primary screen (AID 738); details: efflux-deficient yeast background strain, growth absorbance A615, 16 h; at 10 µM; hits give high values

Compound	inhibition
CCOc1ccc(OCC)c(NC(=O)CN(C)S(=O)(=O)c2cccc3nsnc23)c1	0.74%
CCOC(=O)c1[nH]c2ccc(OC)cc2c1NC(=O)CCN1CCN(Cc2ccccc2)CC1	1.92%
CC(C)(C)NC(=O)NC(=O)COC(=O)Cn1c(C(F)(F)F)nc2ccccc21	2.81%
O=C(Nc1nnc(SCc2ccc(Cl)cc2Cl)s1)C1COc2ccccc2O1 (configuration not stated)	5%
CC1Cc2ccccc2N1C(=O)c1cc2sccc2n1Cc1ccccc1 (configuration not stated)	15.2%
Cc1ccnc(N2CCN(C(=O)CSc3nc4ccccc4nc3N3CCCCC3)CC2)c1	42.9% (active)
O=C(Nc1ccccc1)OCc1cc(-c2ccc(Cl)cc2)on1	10.1%
O=C(Nc1ccccc1N1CCN(c2ccccc2)CC1)c1cccc(F)c1	15.4%
COc1ccccc1N(C)S(=O)(=O)c1ccc(C(=O)N2CCC(C(N)=O)CC2)cc1	1.96%
Cc1cc(C(=O)Nc2c(C)n(C)n(-c3ccccc3)c2=O)cs1	2.08%
CC1CCN(c2nc3c(c(=O)[nH]c(=O)n3C)n2CCCc2ccccc2)CC1	30.6% (active)
CSc1ccc(S(=O)(=O)NC2CCCCC2)cc1	10.7%
COC(=O)c1cc(NC(=O)C2C3C=CC(C3)C2C(=O)O)cc(C(=O)OC)c1 (configuration not stated)	6.4%
CC(=O)N/C(=C/c1ccc(Cl)cc1)C(=O)NCCc1c[nH]c2ccccc12	17.4%
Cc1ccc(CNC(=O)CCNC(=O)Cn2ccc3ccccc3c2=O)cc1	7.83%
COc1ccc(/C=C2/S/C(=N/N=C3\CC4CCC3(C)C4(C)C)NC2=O)cc1 (configuration not stated)	-0.57%
C=C(C)Cn1c(N2CCCC2)nc2c1c(=O)[nH]c(=O)n2C	6.94%
O=C(N/N=C/C=C/c1ccccc1)C1CC1(c1ccccc1)c1ccccc1 (configuration not stated)	64% (active)
CCOc1ccccc1C1C(C(=O)OC)=CN(C)C=C1C(=O)OC	11.7%
CS(=O)(=O)N(CC(O)Cn1c2ccccc2c2ccccc21)c1cccc2ccccc12 (configuration not stated)	46.2% (active)
O=C(O)CSCC(=O)Nc1cccc(C(F)(F)F)c1	4.42%
O=C(CSc1nnnn1C1CCCC1)Nc1ccc2c(c1)OCCO2	-2.44%
Cc1ccc(C2CC(=O)NC(SCC(=O)OCc3ccccc3)=C2C#N)o1 (configuration not stated)	32% (active)

Compound	inhibition
Cc1cccc(N2CCN(C(c3ccccc3)c3nnnn3CC3CCCO3)CC2)c1C (configuration not stated)	44.4% (active)
Cc1nc(SCC(=O)c2ccccc2)c([N+](=O)[O-])[nH]1	-2.62%
COc1cc(OC)cc(C(=O)NC2CCN(C(=O)N3c4ccccc4Sc4ccccc43)CC2)c1	4.32%
NC(N)=N/N=C/c1ccc(OCc2ccc(Cl)cc2Cl)cc1	67.2% (active)
COCCNc1nc(-n2nc(C)cc2C)nc2sc3c(c12)CCCC3	31.4% (active)
COc1ccc(-c2cc(C(=O)n3cnc4ccccc43)c3ccccc3n2)cc1	15.1%
O=C(CSCc1ccc(Br)cc1)Nc1ccc(S(=O)(=O)N2CCCCCC2)cc1	6.87%
Cc1ccccc1OCC(=O)NCC(=O)OCC(=O)c1ccc2ccccc2c1	6.76%
COc1cccc(NC(=O)C2c3cc(OC)c(OC)cc3C(=O)N(C)C2c2cccnc2)c1 (configuration not stated)	-0.14%
O=C(c1ccccc1)c1cc(-c2ccccn2)c(N2CCOCC2)s1	18%
CCS(=O)(=O)n1nc(-c2ccc(OC)cc2)nc1SC	9.73%
Cc1c(C#N)c(NC(=O)c2ccccc2)n(Cc2ccccc2)c1C	8.33%
S=c1[nH]nc(-c2ccco2)n1/N=C/c1ccc(Br)s1	32.1% (active)
COc1ccc(-c2cc(C)nc3nc(N)nn23)cc1	5.75%
O=C1C=C(c2ccc(Cl)cc2)C(=O)N1Nc1ccccc1	99.5% (active)
CCCOc1ccc2c3c(c(=O)oc2c1OCCC)CCC3	36.1% (active)
COc1ccccc1N1CCN(C(=O)c2ccc(S(=O)(=O)N3CCCCC3)cc2)CC1	-0.79%
CC(c1ccco1)N(C(=O)Nc1ccccc1)C1CCCCC1 (configuration not stated)	34.8% (active)
CCC1(CC)NC(=O)N(CC(=O)OCC(=O)Nc2ccc(C(F)(F)F)cc2)C1=O	5.34%
CCC(C)(C)n1nnnc1C(c1cccs1)N1CCN(Cc2ccccc2)CC1 (configuration not stated)	3.99%
Cc1cc(C)n2nc(C(=O)NC(C)(C)C)nc2n1	4.47%
Cc1cc(C=O)c(C)n1-c1ccc(NC2CCCCC2)c([N+](=O)[O-])c1	39% (active)
COC(=O)c1cc(OC)c(OC)cc1NC(=O)CSc1ccc(C)cc1	4.16%

Compound	inhibition
Cc1cc(C)c(S(=O)(=O)NCC2CCC(C(=O)NCc3ccc4c(c3)OCO4)CC2)c(C)c1 (configuration not stated)	15.2%
O=c1c2ccccc2nc2n1C(CSc1ccc(F)cc1)CN2 (configuration not stated)	8.1%
O=c1onc(-c2cccs2)n1Cc1ccccc1	2.85%
CN(C(=O)CSc1nnc(N)s1)c1c(N)n(Cc2ccccc2)c(=O)[nH]c1=O	7.66%
CS(=O)(=O)N(CC(=O)Nc1ccc(F)cc1F)c1cccc([N+](=O)[O-])c1	-6.14%
CCOC(=O)C1(S(=O)(=O)c2ccc(Cl)cc2)CCN(Cc2ccccc2)CC1	4.55%
O=C(NCCCN1CCOCC1)c1cc2c(s1)CCC2	-14.4%
Cc1sc(NC(=O)C2C3CCC(O3)C2C(=O)O)c(C(=O)OC(C)C)c1-c1ccc(Cl)cc1 (configuration not stated)	16.9%
Cn1c(=O)c(C(=O)Nc2ncccn2)c(O)c2ccccc21	44.2% (active)
N#Cc1ccsc1NC(=O)CN1CCCCC1	3.25%
CCOC(=O)C1=C(CN2CCc3ccccc32)NC(=O)NC1c1ccc(Cl)cc1 (configuration not stated)	40.8% (active)
COc1cc(/C=N/O)cc(Br)c1OCc1cccc(Cl)c1	68% (active)
O=S(=O)(/N=C(/Nc1ccccn1)c1ccccc1)c1ccc(Cl)cc1	1.53%
CC(C)n1c(C(O)c2ccccc2)nc2ccccc21 (configuration not stated)	1.26%
FC(F)(F)c1cc(-c2ccco2)nc(N2CCOCC2)n1	16.9%
Cc1ccc(NC(=O)CN2CCc3ccccc3C2)cc1	8.09%
CCOc1ccc(NC(=O)N(CCC(C)C)C(C)c2ccco2)cc1 (configuration not stated)	14.1%
COc1ccc(C2Nc3ccccc3C(=O)N2Cc2ccccc2)cc1Cn1nnc2ccccc21 (configuration not stated)	13.4%
CCOC(=O)Cc1csc(NC(=O)C(C)(C)C)n1	50.5% (active)
CC1CCc2c(sc(NC(=O)c3ccc(Cn4cc(Br)cn4)o3)c2C(N)=O)C1 (configuration not stated)	10.8%
Cc1cc2cc3c(cc2nc1SCC(=O)Nc1c(C)cccc1C)CCC3	13.7%
CC(=O)OCc1cc2cc(C)ccc2[nH]c1=O	-5.13%
CCn1c(SCc2ccc(C)cc2)nnc1-c1nn(-c2ccccc2)ccc1=O	28.2%

Compound	inhibition
COCCN(C(=O)c1ccco1)c1nnc(-c2ccc(OC)cc2)s1	10%
O=C(CCCN1C(=O)c2cccc3cccc(c23)C1=O)N1CCN(Cc2ccc3c(c2)OCO3)CC1	13.6%
CC1(C)CC(=O)C2=C(C1)N=C1SCCC(=O)N1C2c1ccc(C(F)(F)F)cc1 (configuration not stated)	10.4%
COc1ccc(C)cc1NC(=O)CCC(=O)Nc1nnc(C(F)(F)F)s1	0.61%
Cc1ccc2cc(CCNC(=O)c3c(-c4ccccc4Cl)noc3C)c(=O)[nH]c2c1	9.09%
CCOC(=O)c1ccc(N2C(=O)CC(N3CC(C)OC(C)C3)C2=O)cc1 (configuration not stated)	7.03%
Cc1ccc(C(=O)NNC(=O)OC(C)(C)C)c(Cl)c1	-3.45%
Cc1cccc(OCc2nnc(SCn3nnc4ccccc4c3=O)o2)c1	36.4% (active)
Cc1[nH]c2ccccc2c1C(=O)COC(=O)C(C)C	2.83%
COc1ccc(Cl)cc1NC(=O)CN(C)C(=O)CNC(=O)C12CC3CC(CC(C3)C1)C2	11.5%
O=C(/C=C/c1ccccc1)c1ccoc1	17.6%
O=C(CCn1c(=S)[nH]c2ccccc2c1=O)NCCCN1CCCC1=O	18.7%
COc1ccc(CCN(C(=O)COc2ccccc2)c2nc(-c3ccccc3)cs2)cc1OC	4.48%
COc1cccc(NC(=O)Cc2ccc(C)cc2)c1	2.33%
COc1ccc2c(c1)CCc1c(C(=O)N3CCCC3)noc1-2	-1.03%
O=C(OCC(O)C(O)COC(=O)c1ccccc1)c1ccccc1 (configuration not stated)	5.59%
COc1cc(C(=O)N2CCN(C/C=C/c3ccccc3)CC2)cc(OC)c1C	8.75%
CCOc1cc(NC(=O)c2ccco2)c(OCC)cc1NC(=O)COc1ccccc1	6.65%
Cc1cccc2cc(CN(Cc3cccs3)C(c3nnnn3C3CCCC3)C(C)C)c(=O)[nH]c12 (configuration not stated)	23%
CSc1nc(N)c(C#N)c(-c2ccccc2Cl)c1C#N	68.3% (active)
CC(=O)c1c(C)[nH]c(C(=O)NCc2ccc(C)cc2)c1C	5.25%
Cc1ccc2nc(SCc3nnc(-c4ccccc4[N+](=O)[O-])o3)c(C#N)cc2c1	23.2%
O=C(NCC1CCC(C(=O)O)CC1)OCc1ccccc1 (configuration not stated)	8.23%
